# Measurements published in publication PMC4336329 (PLoS ONE, 2015).
# Out of some 310,000 compounds screened, about 14,000 (4.5%) showed an effect of 50% or more. The effect is printed as a negative number. This excerpt belongs to a sample that is enriched for strong results.
# Biological target: human ether-à-go-go-related gene (hERG) potassium channel (human, UniProt Q12809)
# Assay: primary screen, population patch clamp on CHO cells stably expressing hERG; higher = less effect of the substance
# 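Further: peak tail current of the secondary pulse compared with the same well before compound.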
# human ether-à-go-go-related gene (hERG) potassium channel, sequence (Q12809 whole entry, looked up): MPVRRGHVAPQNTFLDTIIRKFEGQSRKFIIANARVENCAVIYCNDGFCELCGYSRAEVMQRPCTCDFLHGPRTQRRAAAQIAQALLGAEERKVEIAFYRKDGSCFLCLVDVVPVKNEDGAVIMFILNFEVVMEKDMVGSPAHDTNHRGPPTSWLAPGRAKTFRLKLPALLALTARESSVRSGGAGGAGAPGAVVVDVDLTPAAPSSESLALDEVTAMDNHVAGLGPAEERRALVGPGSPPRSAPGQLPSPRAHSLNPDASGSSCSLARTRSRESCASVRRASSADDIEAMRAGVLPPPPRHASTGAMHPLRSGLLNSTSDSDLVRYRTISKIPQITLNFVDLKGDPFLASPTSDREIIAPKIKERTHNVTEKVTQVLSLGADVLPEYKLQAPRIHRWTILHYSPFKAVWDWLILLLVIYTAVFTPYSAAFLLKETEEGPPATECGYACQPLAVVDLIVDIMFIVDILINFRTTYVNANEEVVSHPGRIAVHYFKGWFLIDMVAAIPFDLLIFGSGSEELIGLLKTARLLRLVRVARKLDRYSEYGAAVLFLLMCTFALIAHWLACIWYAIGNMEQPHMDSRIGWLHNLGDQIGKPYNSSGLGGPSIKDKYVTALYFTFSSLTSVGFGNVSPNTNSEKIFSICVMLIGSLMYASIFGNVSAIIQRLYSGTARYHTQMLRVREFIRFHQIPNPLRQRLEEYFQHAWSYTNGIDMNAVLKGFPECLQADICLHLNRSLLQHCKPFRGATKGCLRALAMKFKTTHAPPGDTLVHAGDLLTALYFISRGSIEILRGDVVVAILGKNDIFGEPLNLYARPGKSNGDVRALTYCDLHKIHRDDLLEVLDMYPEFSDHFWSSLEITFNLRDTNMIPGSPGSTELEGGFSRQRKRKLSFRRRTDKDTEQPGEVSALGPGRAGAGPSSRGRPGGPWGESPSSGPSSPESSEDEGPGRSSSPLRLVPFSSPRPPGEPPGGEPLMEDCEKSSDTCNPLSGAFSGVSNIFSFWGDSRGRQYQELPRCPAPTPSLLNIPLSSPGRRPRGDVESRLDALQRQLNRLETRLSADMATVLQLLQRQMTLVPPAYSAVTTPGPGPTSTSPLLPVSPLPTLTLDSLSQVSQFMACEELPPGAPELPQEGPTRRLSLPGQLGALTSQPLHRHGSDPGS
row,Compound,"hERG current change (%, negative = inhibition) at 10uM [%]"
1,O=C(CCn1c(=O)[nH]c2ccsc2c1=O)N1CCN(c2cccc(Cl)c2)CC1,-52.3
2,O=C(NNC(=S)Nc1ccc(Cl)c(Cl)c1)c1cccc([N+](=O)[O-])c1,36
3,CS(=O)(=O)N(CC(=O)N1CCN(c2cccc(Cl)c2)CC1)c1cccc(F)c1,-33.8
4,O=C(O)C1CC=C(Cl)CC1C(=O)NCc1ccccc1 (centres unmarked),6.61
5,Cc1ccc(-n2ncc(C(=O)Nc3cc(Cl)ccc3C)c2C2CCNCC2)cc1C.Cl,-35.1
6,Cc1nn(CCc2nn[nH]n2)c2nc(-c3ccccc3)cc(C(F)(F)F)c12,19.3
7,O=C(Nc1ccccc1)NN(C(=O)CCl)c1ccccc1,6.85
8,COc1ccc(N2CCN(C(C)C(=O)N3CCc4ccccc43)CC2)cc1 (centres unmarked),-17.7
9,O=S(=O)(c1ccc(F)cc1)N1CCN(C(=S)NCc2ccccc2)CC1,13.8
10,Cc1ccc(/C=N/NC(=O)NN(C)c2ncc(C(F)(F)F)cc2Cl)cc1,-3.09
11,CCc1ccc(CN(C)C(=O)C2CCC(=O)N(CCc3ccc(OC)cc3)C2)nc1 (centres unmarked),-79.9
12,CCCCCCN=C(C)c1c(O)n(CCCC)c(=O)[nH]c1=O,-8.21
13,CN(CC(=O)Nc1ccccc1Br)C(=O)CCC1CCCC1,9.57
14,NCCNC(=O)c1c(NC(=O)c2ccccc2)sc2c1CCCC2,15.4
15,Cc1ccc(C)c(CN2CCC(CNC(=O)CCc3nnc4ccc(N5CCCCC5)nn34)CC2)c1,-30.3
16,CCc1ccc(NC(=O)c2cc(-c3ccc(OC)cc3)on2)cc1,-0.467
17,O=C(Nc1nc(-c2cccs2)cs1)C1=COCCO1,-15.9
18,O=C(Nc1ccc(-c2nnc(-c3ccccc3)o2)cc1)C1CCCO1 (centres unmarked),-13.3
19,COc1ccc(NC(=O)c2cc(S(=O)(=O)N(C)C)ccc2N2CCCC2)cc1Cl,12.7
20,CCN1CCN(C(=O)c2sc3nc(C)nc(N4CCC(C)CC4)c3c2C)CC1,-8.16
21,O=C(CNC(=O)c1ccco1)OC(C(=O)c1ccccc1)c1ccccc1 (centres unmarked),0.438
22,CN(C)S(=O)(=O)c1ccc(NC(=O)CN2C(=O)NC(Cc3ccccc3)C2=O)cc1 (centres unmarked),10.2
23,Cl.NS(=O)(=O)c1ccc(CCNCC#Cc2ccccc2)cc1,-21.6
24,CCOC(=O)CNC(=O)N1CCC(CCOc2ccccc2)(C(=O)OCC)CC1,1.83
25,CCn1c(SCC(=O)N=Nc2c(O)[nH]c3ccccc23)nnc1-c1ccc(C(C)(C)C)cc1,-5.11
26,CC(=O)N=c1scc(-c2ccccc2)n1-c1cccc(O)c1,7.32
27,O=C(O)C(=O)O.O=[N+]([O-])c1cc2c(cc1CNCCc1ccc3c(c1)OCO3)OCO2,-61.5

row,Compound,"hERG current change (%, negative = inhibition) at 10uM [%]"
1,O=C(CC1C(=O)NCCN1Cc1cccc(F)c1)NC1CCC1 (centres unmarked),-3.12
2,O=C(COc1ccc(-n2cnnn2)cc1)Nc1ccccc1OC(F)F,4.44
3,COc1ccc(CN2CCC(C(N)=O)CC2)cc1OCc1ccccc1.O=C(O)C(=O)O,-19.1
4,CCOc1ccc(N2CC(C(=O)Oc3ccccc3)CC2=O)cc1 (centres unmarked),-10.9
5,CCOC(=O)C1(Cc2cccc(F)c2)CCN(C(=O)C2CCCO2)CC1 (centres unmarked),10.2
6,COC(=O)CSc1cc(C)nc2ccc(OC)cc12,1.44
7,CC(C)Cn1c(-c2ccco2)nc2c(c(=O)c3ccccc3n2C)c1=O,-59.3
8,Cc1sc2ncnc(N3CCN(S(=O)(=O)c4ccc(F)cc4)CC3)c2c1C,-50.9
9,CC1(C)Nc2ccccc2C(=O)N1c1ccccc1,20.5
10,CN(C)CCCNC(=O)c1cc(C(=O)c2ccccc2F)c[nH]1,1.23
11,Cc1cc(C(=O)NNC(=S)Nc2ccccc2C)cs1,18.8
12,O=c1[nH]c(=O)n(C2OC(CO)C(O)C2O)cc1Br (centres unmarked),26.2
13,CCOC(=O)CC12CN3CN(C1)CC(CC(=O)OCC)(C3)C2=O,8.62
14,CCN1CCN(Cc2ccc(NC(=O)Nc3ccc(OC)cc3)cc2)CC1,-7.9
15,CCCc1oc(C(=O)O)cc1CN.Cl,5.96
16,Cn1cccc1/C=C1\SC(=S)N(CC(=O)O)C1=O,1.83
17,CC(=NCCCn1ccnc1)c1c(C)[nH]n(-c2ccc([N+](=O)[O-])cc2)c1=O,-69.3
18,O=C(CNCc1ccccn1)Nc1cc(S(=O)(=O)N2CCCCC2)ccc1Cl,-19
19,COc1cccc(NC(=O)COc2cccc(-n3cnnn3)c2)c1,-50.8
20,COc1cccc(N2CCN(C(=O)C3CCCN(c4ncnc5c4nc4n5CCCCC4)C3)CC2)c1 (centres unmarked),-81.7
21,N=c1sccn1CC(=O)Nc1cc(S(=O)(=O)N2CCCCC2)ccc1Cl,-62.5
22,O=C(N/N=C/c1ccc(Br)o1)/C(=C/c1ccc([N+](=O)[O-])cc1)NC(=O)c1ccccc1,-60.1
23,CC1(C)CC(C(CC(=O)O)c2ccccc2)CCO1 (centres unmarked),28.9
24,COC(=O)C(C)Sc1ccc2nnc(-c3cccc(F)c3)n2n1 (centres unmarked),-58
25,CCC(C)c1ccc(S(=O)(=O)N2CCN(C(C)C(=O)NC3CCCC3)CC2)cc1 (centres unmarked),-79.1
26,O=C(c1cc(S(=O)(=O)N2CCOCC2)ccc1Cl)N1CCC(Cc2ccccc2)CC1,-15.9
